Whole data set: some 25,000 sequences, median “ln(normalized median fluorescence intensity)” near 9.3, cut for the highest 2% near 10. This excerpt belongs to a sample that is enriched for the highest values.
What follows are sequences tested on PF3D7_0420300 AP2 domain 1 (GST-tagged) (assay: gcPBM binding intensity (ln(normalized median fluorescence intensity)); higher = stronger DNA binding).
Summary of the method: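 Binding intensity is defined as the maximum Masliner-normalised natural-log median intensity across replicate spots for either probe orientation. It was measured on an Agilent 4 × 180k array of primer-extended double-stranded 36-bp intergenic genomic probes and negative controls, to which GST-tagged P. falciparum DNA-binding domains made in E. coli were applied for 1 h in 1× PBS with 1% milk, 0.2 mg/ml BSA, 0.5% salmon testes DNA and 0.03% Triton X-100. Detection was by Alexa488 anti-GST antibody and scanning at 488 nm.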

Row | Sequence | gcPBM binding intensity (ln)
1 | TATATAACTGTCTTCACACACACATATAAATAAATA [CACACA_site7317] | 9.77
2 | AAAAGAGAAATGGGCACACACACACCGATTATATAT [CACACA_site4942] | 10.2
3 | TATGTTAAAAAAAAAAAAAAGAAAAAAATAAAAGGA [CACACA_negctrl_site119] | 9.44
4 | ATATAAAATAGACACGCACACAAAAAAAAAAAAAAA [CACACA_site3522] | 9.5
5 | ATTATAAACCATAATTAACACACAAAATAAGTTACA [CACACA_site9057] | 9.75
6 | CACCCACACCAACACACACACATATATATATATATA [CACACA_site362] | 10.1
7 | GTAATACCCAAACACACACACATACCCATATATATA [CACACA_site5510] | 10
8 | AAAGAAGGGGGGGGAAAAAAAAATAAAAGAGGAAAA [XGTACX_negctrl_site92] | 9.59
9 | ATTTAATTTTTTTTTAAACACACATTTTTTTATTTA [CACACA_site8880] | 9.36
10 | AATATAGATACATATACACACACACCCATACATATA [CACACA_site9137] | 10.1
11 | AACTTGTATTTATACACACACACACTGTCTTTTTTT [CACACA_site7009] | 10.3
12 | ATTGGACTATAAATAGGTACACATATATATATATAT [XGTACX_site7562] | 9.59
13 | GCCAAAAGGATATGCACACACACACCCATATATATA [CACACA_site2198] | 10.2
14 | AATACAATATAGTGAAAAATAATTAAATACAATAAG [XGTACX_negctrl_site161] | 9.6
15 | CCATAAAAAGGATACACACACACACCCACATATATA [CACACA_site903] | 10.2
16 | TATATATAAATAAACACACACAAATATAATAAAAAA [CACACA_site3526] | 10.1
17 | TAAAGGCAAACAAACACACACACATATATACATATA [CACACA_site2123] | 10.2
18 | AAATAATATAAATACACACACACATATATAAATACA [CACACA_site4465] | 10.2
19 | AACATACACATATACACACACACATATATACATATA [CACACA_site1093] | 10.2
20 | ACTTGTAAGAGACACACACACACACGGATATAAATA [CACACA_site6517] | 10.1
21 | AAATAAAATAAAATAAAATAAAATTCTTTGATACCT [TGCATGCA_negctrl_site604] | 9.16
22 | AGTGTATTAAATTTTGAACACACAAAATAAAACATA [CACACA_site8483] | 9.43
23 | TACACAAAAATAAACACACACACATATATATATATA [CACACA_site1000] | 9.78

Row | Sequence | gcPBM binding intensity (ln)
24 | AAAAAAAAAAAAAACACACACATACACCCAAAAATG [CACACA_site4223] | 9.84
25 | TATAAATAAATAAACACACACAAATAAAATAAAAAA [CACACA_site7623] | 10.1
26 | CACGCACGCACATACACACACATACACATATAAATA [CACACA_site6907] | 9.95
27 | GTAATACACAGACACACACACATACACATATTTATA [CACACA_site7313] | 10
28 | ATAATTATATTTTATTCACACATCGTTATATAGTAA [CACACA_site4743] | 9.31
29 | TAAAATAAAACAAACACACACACACCGACACAAAAA [CACACA_site5993] | 10.2
30 | TATAAATATAAATACACACACATATATATTATATAT [CACACA_site4496] | 9.85
31 | CATACTCACCAACACACACACACACCCATATAGAAT [CACACA_site592] | 10.2
32 | AAAAAAAAATATCACACACACATAAATATAAACCAA [CACACA_site2279] | 10.1
33 | TATATATAGAAACACACACACACCAAAGCGTAGCGC [CACACA_site62] | 10
34 | AACTAATAAAAAAAAAAAACATTAAACAGGACAAAT [XGTACX_negctrl_site287] | 9.78
35 | ATGAATTTATTACATTGTACATTTTTAAAAGGTTAC [XGTACX_site124] | 9.11
36 | ATTTGGCAGAAACACACACACACACCCACCCACATA [CACACA_site589] | 10.4
37 | GGAATATAAATACATACACACATATATATATATATA [CACACA_site4998] | 9.44
38 | TAAATATCAAGACACACACACAAAAGTGAATAAATA [CACACA_site7723] | 9.9
39 | CACATACAGACATACACACATACACATATACGCATA [CACACA_site1745] | 9.86
40 | TTCTTAAATGTAAATGTATATGTATTAAAAAGAGAA [TGCATGCA_negctrl_site597] | 9.1
41 | ATATGACTGTTCATTTGTACGTATAATTATATACGT [XGTACX_site3372] | 9.33
42 | GAAAAAAAAAAAAAAAAAAAAAGGAAAAAAGTGAAA [CACACA_negctrl_site996] | 9.21
43 | TAAAAATTGAAGCACACACACAAAAGAAATACAATA [CACACA_site1113] | 10.2
44 | GTACCTATTTCATACACACACACACGCAAACAAACA [CACACA_site6590] | 10.3
45 | TATATATATATAAACGCATGTAATTTATACACACAT [TGCATGCA_site946] | 9.41
46 | TTTACAAAAAATTATACACACACGTACAGATAAATA [CACACA_site4678] | 9.89

Row | Sequence | gcPBM binding intensity (ln)
47 | TTTTTATAACAGCTTAGTACATATAAGAATTCTTGC [XGTACX_site5890] | 8.9
48 | AATTTTATATATATATGTACATATTTATATGCTTAT [XGTACX_site8180] | 9.4
49 | CATATACTCGGACACACACACACACCGACAAAAAAA [CACACA_site4433] | 10.1
50 | AAAATACACGCATACACACACACACCGACACATATA [CACACA_site4523] | 10.2
51 | AAAAAAAAAAAACATACACACAAATAAATACATACA [CACACA_site6073] | 9.9
52 | TTATTTAAACAAATCACACACAAATATATATACATA [CACACA_site2019] | 9.71
53 | ATAACAAAATAAAACACACACACAAATGTACATATA [CACACA_site2425] | 10.3
54 | TGTAGAAATGGGTGCACACACATATAAAATCTATAT [CACACA_site7224] | 9.66
55 | AGAAAAAAACAACATGCACACGCACCCACAAAAAAA [CACACA_site7908] | 9.71
56 | TATAAAATGACTATATATAATATTAAAAAAAAAAAA [TGCATGCA_negctrl_site387] | 9.11
57 | TAATATTATTATTTTACACACTTTTTTCCTTTTATC [CACACA_site2457] | 9.45
58 | TATATATATATATATATATATATATATATATATATT [CACACA_negctrl_site1440] | 8.8
59 | CATATAAATAGACACACACACACATATAAATAAATA [CACACA_site7156] | 10.3
60 | GATAATTACGGACACACACACACACGCACAACTAAA [CACACA_site7254] | 10.3
61 | AGAAAGGATATTATATGTACATATCTTTGTATTTTT [XGTACX_site5040] | 9.36
62 | TGGCATATATATAAATGTACTTTCTTTCTATCTGTT [XGTACX_site8483] | 9.34
63 | TTTCCCCCATATAATGAACACACACCCTCCTCATAA [CACACA_site8110] | 9.85
64 | ATATTATATATATACACACACACATGCATGCACCTA [CACACA_site106] | 10.2
65 | CTAGCAAATACATACACACACACACGGATACCTATA [CACACA_site7609] | 10.2
66 | CACGCATATATACATACATGCATATATACATCCATG [TGCATGCA_site667] | 9.27
67 | AAGTAATTTGTTGACACACACACACGCATACCTATA [CACACA_site7140] | 10.2
68 | TATTCATGCATATACACACACATATATATATATTTT [CACACA_site3955] | 9.85
69 | TTTAATCATATGTTATATAATAAGCCCCCCCCCCAA [CACACA_negctrl_site486] | 10.4

Row | Sequence | gcPBM binding intensity (ln)
70 | TATAAGAATAAAAAGGGTACATAAAATAATAATATA [XGTACX_site2355] | 9.55
71 | TATACACCCTAAAATACACACACACCCACCCATATA [CACACA_site9380] | 10.3
72 | CCTAAATAATATCTATCACACACGCATATATACATA [CACACA_site8838] | 9.56
73 | CGCATACACGGACACACACACACATATATATATATA [CACACA_site4520] | 10.1
74 | GCAAATCTTATATGAAGTACATATCTTATAAATAAA [XGTACX_site6903] | 8.96
75 | ATTATATATAATATAGTGCATGTAAAAAATAAAACA | 9.48
76 | AGCTCTTGTCATTTTGCACACACACCGGTATAGGTT [CACACA_site5654] | 10.1
77 | AAGATAATTACGCACACACACACACGCCCACAACTA [CACACA_site7255] | 10.2
78 | TAAATTTATAAATCACGTACATATTTATTTATATTT [XGTACX_site4532] | 9.19
79 | TATTAATACAGACACACACACACACCCAATAAAATA [CACACA_site243] | 10.1
80 | AATATATACATACATACATGCATACATATATATAAC [TGCATGCA_site371] | 9.37
81 | TCATAAATTAAACACACACACACATCTGGATACCCC [CACACA_site9096] | 10.3
82 | TCTCATAGTAGACACACACACACACGCACATATATA [CACACA_site6916] | 10.4
83 | ATAATGAAAACAAGCACACATACATAAAATAAAATA [CACACA_site3257] | 9.86
84 | CTTACCAAAAAACACACACACACAAAATATATAAAT [CACACA_site1870] | 10.3
85 | AACGCACGAGGACACACACACATATTTATATTTATA [CACACA_site6608] | 9.87
86 | TATAAATAAAGCAGTACACACATTTATTTTAGATAC [CACACA_site7566] | 9.61
87 | AAAAAATATATATATATATATATGTAATATTTTTTT [XGTACX_negctrl_site439] | 9.07
88 | AGAATAAAAAGGAACACACACACACCCATATATATA [CACACA_site3590] | 10.1
89 | GTTTTCTAGTGGGGGTGTACATATTTATATTTAATA [XGTACX_site8378] | 10.2
